# Source: the emibetuzumab library of Makowski et al. (2022)
# The list shows a part of the results. The true hit rate is not given.
# B1: VH:VL chains; a variant is named by its letters at X, in order (parent)
# chain 1: QVQLVQSGAEVKKPGASVKVSCKASGYTFTDYXMHWVRQAPGQGLEWMGXVNPNXXXTTYNQKFEGRVTMTTDTSTSTAYMELRSLRSDDTAVYYCARXNXLDXWGQGTTVTVSS
# chain 2: DIQMTQSPSSLSASVGDRVTITCSVSSSVSSIYLHWYQQKPGKAPKLLIYSTSNLASGVPSRFSGSGSGTDFTLTISSLQPEDFATYYCQVYSGYPLTFGGGTKVEIK
# Variants of: B1
# Test: yeast display scFab, FACS + sequencing
# Conditions: with MET
# How it was run: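 For FACS, yeast displaying a heavy-chain CDR mutant scFab library were labelled with 1 nM HGFR-Fc and anti-Myc (PBSB, 1% milk, 3 h, room temperature), and the top 50% antigen-positive cells were gated. Input and round-3 sorted populations were deep sequenced in two replicates. The binding call was positive for sequences occurring in both antigen-positive samples and negative for sequences occurring only in input.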
row,Variant,antigen binding call
1,FRGRGYGA,no binding
2,FRGRGAGA,binds
3,FRGRGVGA,binds
4,YRGRGVGA,binds
5,ARGGDDGA,no binding
6,VRGTGSGA,binds
7,ATGTGSGA,no binding
8,VAEKGSGA,no binding
9,VRGKGSGA,binds
10,VKGKGDLA,no binding
11,VGGTSSGA,no binding
12,VGGTGSGA,no binding
13,VTGEDSLA,no binding
14,VRGKGSLA,binds
15,FERTSVWF chain 1 L45F,no binding
16,SAGGDYVF,no binding
17,DREEGDAV,no binding
18,YTGEGSWV,binds
19,YRGESAWV,binds
20,YRGEGDAV,binds

row,Variant,antigen binding call
1,YTTRGSWV,no binding
2,YRGEGDAA,no binding
3,YRGRSAWV,binds
4,YTGEGDGV,no binding
5,VTKAASWV,no binding
6,SEEASAVY,no binding
7,DKTGDDGS,no binding
8,YRGEGAWV,binds
9,YRGRSASS,binds
10,VEGAAAGS,no binding
11,YRGAAASS,binds
12,YRGRDSSS,binds
13,YRGRDASA,binds
14,YRGRDDLA,no binding
15,ATGEGDGV,no binding
16,SEARSFGV,no binding
17,YRGRDASS,binds
18,YRGRSAGS,binds
19,DAGGASGV,no binding
20,VERASAVV,no binding

row,Variant,antigen binding call
1,VRGTDAVV,no binding
2,VRRRGAGV,binds
3,VRGTDAGV,no binding
4,VRRRGAVV,binds
5,SGRGNSGV,no binding
6,DARADSGV,no binding
7,AARADDGV,no binding
8,YRTRDSGV,binds
9,YRAKGSGV,binds
10,YRTKGSGV,binds
11,YGAKGDGV,no binding
12,YRAKGAGV,binds
13,DTGTGASD,no binding
14,VAGGDAGV,no binding
15,AREEGFSV,no binding
16,DRAGDDVV,no binding
17,YRAKGAVV,binds
18,ARAGDAVV,no binding
19,YRAGDAVV,binds
